Our source for the growth values is PubChem BioAssay (NCI).

Where “and” joins values, the source holds several entries; their conditions need not be identical. Equal values may be shown once. Compounds without any hit were thinned out: in the full panel of roughly 83,000, 20% have a hit.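 Each cell line was grown in a 96-well plate and treated with one concentration of compound for 48 hours. Values below 10 were considered active.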 Values without a mark were called inactive. Calls of active or inactive are those of the source.

The test system of the assay is HL-60(TB) leukemia. Put plainly: NCI-60 one-dose screen, 48 h (100 = growth as untreated, 0 = no growth, -100 = all killed). To be noted: 10 µM unless noted.
With `COc1cc2c(cc1OCCCN1CCN(CCCOc3cc4c(cc3OC)C(=O)N3C[C@H](F)C[C@H]3C=N4)CC1)N=C[C@@H]1C[C@@H](F)CN1C2=O`, the growth was -28.8% (active).

For the compound `COc1cc2c(c(OC)c1OC)CCC(c1cccc(C(=O)Nc3ccc(C#N)cc3)c1)O2` (stereo not given), the growth was 15.2%.

Take `CCOC(=O)CC[C@H](NC(=O)c1ccc(NC)c2ccccc12)C(=O)OCC`: the growth was 105%.

Consider `CCOC(=O)CSc1nnc(-c2cc3c([nH]c4ccccc43)c(-c3cccc(O)c3)n2)n1-c1ccc(C)cc1`, for which the growth was 45.3%.

For `COc1ccc(CCNC(=S)NN)cc1OC`, the growth was 92.1%.

Take `O=C1c2ccccc2C(=O)N1/N=C/c1ccc2c(c1)OCO2`: the growth is 88.1%.

For the compound `O=C1C=Cc2ncccc2C1=O`, the growth was 57.7%.

For the compound `O=C1C(=O)c2ccccc2C(O)=C1CCCc1ccc(C2CCCC2)cc1`, the growth is 20.6%.

On to `O=C(Nc1ccc2cc3ccc(NC(=O)N4CCCCCC4)cc3nc2c1)N1CCCCCC1`, for which the growth is -49.6% (active).

Consider `OCCN(CCO)c1ccc2ccccc2c1`, for which the growth was 87.9%.

With `Nc1n[nH]c2cccc(C#Cc3cccc(NC(=O)c4cccc(C(F)(F)F)c4)c3)c12`, the growth was 9.22% (active).

Regarding `COc1ccc(-n2sc(=O)n(Cc3ccc(COC(=O)C(C)c4ccc(CC(C)C)cc4)cc3)c2=O)cc1` (stereo not given), the growth was -43.3% (active).

As for `Cc1cc2nc3ccc(=[N+](C)C)cc-3sc2cc1N`, the growth is -50.3% (active) and -34.8% (active).

With `O=C(CCl)N(O)c1ccc(/C=C/c2ccccc2)cc1`, the growth is 69.4% and 51%.

In the case of `N#CC1=C(N)Oc2c(ccc3ccccc23)C1c1ccc([N+](=O)[O-])cc1` (stereo not given), the growth was 69.9%.

With `Nc1c(N)c2ccccc2c2ccccc12`, the growth was 104%.

Turning to `CN1CCN(Cc2ccc(NC(=O)c3[nH]ncc3Nc3ncnc4[nH]ccc34)cc2)CC1`, the growth is -31.4% (active).

Regarding `CC/C=C\C[C@H](O)C/C=C1/C(=O)C(Cl)=C[C@@H]1C/C=C\CCCC(=O)O`, the growth was 19.4%.

As for `CC1=C(/C=C/C(C)=C/C=C/C(C)=C/CO)C(C)(C)CCC1`, the growth is 103%.

On to `Cn1c(=O)cc(NC(=O)CN2CCN(c3cc4c(cc3F)c(=O)c(C(=O)O)cn4C3CC3)CC2)[nH]c1=O`, for which the growth is 98.2%.

With `CC(O)(CC(=O)CC(=O)c1ccccc1)c1ccccc1` (stereo not given), the growth was 101% and 90.1%.

For `COc1ccc(-c2ccc3c(c2)sc2nc(-c4ccc(F)cc4)cn23)cc1`, the growth was 92%.

Regarding `Cn1c(-c2nonc2NC(=O)c2ccc(F)cc2)nc2ccccc21`, the growth was -30.1% (active).

`Cc1ccc(NC(=O)NC(=O)CSc2nc3ccccc3nc2C)cc1`: the growth is 67.9%.

As to `Nc1c(C(=O)Nc2ccncc2)sc2nc3c(cc12)C(O)CCC3` (stereo not given), the growth was 95.4%.

As to `CCN1C(=O)/C(=C/N2N=C(c3ccc(Cl)cc3)CC2c2ccc(OC)cc2)SC1=S` (stereo not given), the growth was 67.1%.

Take `CC(C)Sc1nc(NN)c(C#N)c(-c2ccccc2)n1`: the growth is 98.8%.

Regarding `CC1=C(C(=O)OCC2CCN(C(=O)OC(C)(C)C)CC2)[C@@H](c2cccc(C#N)c2)C2=C(CC(C)(C)CC2=O)N1`, the growth is 16.8%.

Regarding `C#Cc1ccccc1NC(=O)c1sc2nc3c(cc2c1N)CCCCCC3`, the growth was 92.7%.

Turning to `Cc1ncc(CO)c(C(=O)O)c1O`, the growth is 84.2%.

Regarding `C=C(C)[C@@H]1CC[C@]2(C(=O)NCCNCCN)CC[C@]3(C)[C@H](CC[C@@H]4[C@@]5(C)C/C(=C/c6ccncc6)C(=O)C(C)(C)[C@@H]5CC[C@]43C)[C@@H]12`, the growth is 74.1%.

In the case of `O=C(Nc1cccc(Cl)c1)c1cc(Cl)ccc1O`, the growth was -32.4% (active).

With `O=C(N/N=C\c1cc(Cl)ccc1O)c1ccncc1`, the growth was 0% (active).

For the compound `CS(=O)(=O)Nc1cc(-c2ccc3ncnc(Nc4ccc5c(cnn5Cc5ccccn5)c4)c3c2)cnc1Cl`, the growth was 56.5%.

Turning to `COc1cc(C2CC(c3ccccc3)=NN2C=O)ccc1Oc1ccnc2cc(Cl)ccc12` (stereo not given), the growth is 33.5%.

With `Nc1[nH]n2cc(-c3ccccc3)nc2c1N=Nc1ccc(S(N)(=O)=O)cc1`, the growth was 27.9%.

Turning to `Cc1ccc(/C=C2\SC(=S)N(c3ccc(F)cc3)C2=O)o1`, the growth was 82.8%.

With `O=C1CCCN1C(O)CCN(Cc1ccccc1)Cc1ccc(Cl)cc1` (stereo not given), the growth is 96.4%.

In the case of `COc1cc(/C=C2/Oc3cc4occc4c(OC)c3C2=O)ccc1OCC(=O)Nc1ccncc1`, the growth was 106%.

For `O=S(=O)(Nc1ccc(-c2nc(-c3cccc(OCCN4CCOCC4)c3)c(-c3ccnc(Br)c3)[nH]2)cc1)c1ccccc1`, the growth was -2.01% (active).
